Compounds with a hit are over-represented: about 6.6% of the library has one in this group of screens.
RGS4 inhibitor: blocks human RGS4-accelerated GTP hydrolysis | P49798 | Transcreener GDP fluorescence polarization, RGS4-accelerated GTP hydrolysis | Potency, µM (titrated, usually from 114 µM), for the others: top-dose activity change, negative = inhibition, usual class: inhibitors | 390,000 compounds, 0.039% hits; further: on the % scale 0 is the no-effect control and ±100 the full control effect; nearly all actives have a fitted effect of over 75% in size
Target sequence (P49798 whole entry, looked up): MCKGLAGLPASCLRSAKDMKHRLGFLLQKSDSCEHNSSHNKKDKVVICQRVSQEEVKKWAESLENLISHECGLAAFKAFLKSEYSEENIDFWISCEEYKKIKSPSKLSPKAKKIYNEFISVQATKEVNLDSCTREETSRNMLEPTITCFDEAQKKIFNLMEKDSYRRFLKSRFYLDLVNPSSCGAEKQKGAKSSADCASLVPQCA
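MLSMR compounds (23 nl, pin-transferred) preincubated 10 min at room temperature with a 500nM (2x) first reagent, then RGS4 at 900nM (2x) plus Transcreener GDP mix added; fluorescence polarization (620/688 nm) read before and after 90 min at 30 °C.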
KB-V1 cytotox: KB-V1 MDR subline cytotoxicity | Potency, µM (highest dose often 46.1 µM), usual class: cytotoxic | 400,000 compounds, 3.4% hits | KB-V1 MDR cells viability, CellTiter-Glo, 72 h; further: on the % scale 0 is the no-effect control and ±100 the full control effect; nearly all actives have a fitted effect of over 60% in size
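KB-V1 cells (P-gp-expressing MDR subline of KB-3-1) in phenol-red-free DMEM with 10% FBS were exposed to library compounds over a concentration series for 72 h at 37 degrees C. Viability read by CellTiter-Glo luminescence; concentration-effect curves fitted after normalization.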
TSG101-PTAP inh: blocks PTAP/TSG101 interaction to inhibit HIV-1 budding; Fluorescence polarization, FITC-PTAP peptide / Tsg101 binding; 340,000 tested, under 10 active; Q99816; Potency, µM (highest dose often 115 µM), inactives show at the highest dose activity change, negative = inhibition, most hits filed as inhibitors; active means well fitted inhibition curve with a large enough effect in the main read-out, with a control signal flat, not every such curve was filed as active; inconclusive means small, poorly fitted or top-dose-only effect, or effect the other way, or a change in a side signal; inactive means no such curve, though single readings can be large or run the other way; further: % of control where 0% means no effect
Target sequence (Q99816 whole entry, looked up): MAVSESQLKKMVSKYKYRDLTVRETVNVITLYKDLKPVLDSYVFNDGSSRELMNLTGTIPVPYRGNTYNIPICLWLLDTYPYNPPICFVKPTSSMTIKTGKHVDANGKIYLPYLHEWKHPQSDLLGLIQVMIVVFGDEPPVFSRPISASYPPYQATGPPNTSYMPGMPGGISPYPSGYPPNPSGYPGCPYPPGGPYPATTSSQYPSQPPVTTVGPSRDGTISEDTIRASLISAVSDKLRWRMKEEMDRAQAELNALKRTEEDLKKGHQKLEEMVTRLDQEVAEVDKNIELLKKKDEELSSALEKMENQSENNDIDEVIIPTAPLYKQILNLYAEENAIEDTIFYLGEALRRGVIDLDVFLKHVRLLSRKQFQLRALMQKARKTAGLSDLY
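Tsg101 binding domain (10 uM final) was mixed with compound and a FITC-labeled PTAP peptide (50 nM final) in HEPES pH 7.5 buffer with NaCl, Tween 20, EDTA and TCEP; fluorescence polarization was read after 20 min at r.t.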
KB-3-1 tox: kills parental KB-3-1 adenocarcinoma cells; KB-3-1 viability, CellTiter-Glo ATP luminescence, 72 h; Potency, µM (top dose mostly 46.1 µM), most hits filed as cytotoxic; 400,000 compounds, 1.4% hits; further: on the % scale 0 is the no-effect control and ±100 the full control effect; nearly all actives have a fitted effect of over 60% in size
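Cytotoxicity in the drug-sensitive parental line KB-3-1 was scored as loss of CellTiter-Glo luminescence following 72 h incubation with compound. Values come from curve fitting of normalized concentration-response data.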
SW480 rerep: induces DNA re-replication in SW480 colon adenocarcinoma cells. AID 624297. 340,000 compounds, 1.8% hits. SW480 DNA re-replication, Hoechst DNA content imaging, 48 h. Potency, µM (highest dose often 46.1 µM), without a hit: top-dose re-replication activation, actives largely listed as activators; further: % of control where 0% means no effect; nearly all actives have a fitted effect of over 55% in size
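Image-based DNA-content assay: after two days of treatment, nuclei were labelled with the DNA dye Hoechst and imaged, and hits were compounds raising the count of nuclei showing high fluorescence intensity.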
MCF10A rereplic: inducers of DNA re-replication in MCF 10A breast cells | 350,000 compounds, 2.9% hits | AID 624296 | MCF 10A DNA re-replication, Hoechst nuclear intensity, 48 h | Potency, µM (titrated, usually from 46.1 µM), inactives show at the highest dose activity, positive = re-replication, usual class: activators; further: % of control where 0% means no effect; nearly all actives have a fitted effect of over 50% in size
* marks the source's active call; other numbers are inactive results; i = inactive; ? = inconclusive; nt = no result shown; ! = not confirmed by another sample; [ ] = dose if it differs, or a comment. Unless noted, the call rests on the fitted dose curve; in most records, active means well fitted curve in the direction sought with a large enough effect; inconclusive means small, poorly fitted or top-dose-only effect, or another doubt; inactive means no such curve, though single readings can be large; an effect the other way counts as inactive or inconclusive. Potency means the concentration at half of the fitted maximal effect.

SMILES | RGS4 inhibitor | KB-V1 cytotox | TSG101-PTAP inh | KB-3-1 tox | SW480 rerep | MCF10A rereplic
Cc1cc(Cl)ccc1NC(=S)NCCC(c1ccccc1)c1ccccc1 | -35.5% | ? | -7.4% | ? | 0.4%[9.22 µM] | 12.6µM*
Cc1nc2ccc(NC(=O)c3nn(CC(C)C)c(=O)c4ccccc34)cc2s1 | 4.0% | ? | -0.7% | ? | -3.4% | ?
CC(Nc1cc(N2CCN(C(=O)C(C)(C)C)CC2)ccc1[N+](=O)[O-])c1ccccc1 (stereo unspecified) | -1.8% | 10.3µM* | -3.0% | ? | 14.8% | 17.8%
O=C(Cn1ncc2c3ccccc3n(Cc3cccc(Cl)c3)c2c1=O)N1CCCCCC1 | -25.7% | i | nt | i | nt | nt
CCCn1c(=O)c(C(=O)NCc2cccnc2)c(O)c2ccccc21 | 4.2% | 10.3µM* | -1.1% | i | ? | 20.5%
CC(NC(=O)CCc1ccccc1)c1cc2c(cc1Cl)OCCO2 (stereo unspecified) | -1.3% | 20.6µM* | 1.9% | ? | 18.3% | ?
O=C(NC1CCCC1)c1cnn2c1NC(=C1CC1)C=C2C(F)F | nt | i | nt | ? | nt | nt
O=C(Oc1ccc(F)cc1C(=O)/C=C/c1cccs1)c1cccc([N+](=O)[O-])c1 | -9.5% | i | -3.6% | i | 13µM* | ?
Cc1nn(-c2ccccc2)c(C)c1C(=O)OCC(O)=C(C#N)c1nc2ccccc2[nH]1 | -13.9% | i | -11.3% | i | ? | 18.4µM*
CCOc1ccccc1-n1c(SCC(=O)N2CCCc3ccccc32)nnc1-c1cccnc1 | -10.8% | 7.31µM* | -0.8% | i | -72.8% | ?
Cc1ccc(OCCCC(=O)Nc2sc3c(c2C(N)=O)CCCC3)cc1 | ? | i | nt | i | nt | nt
CCCCNC(=O)C1CCC(Cn2c(=O)c3sccc3n(CC(=O)Nc3ccccc3)c2=O)CC1 (stereo unspecified) | -0.8% | i | nt | i | nt | nt
O=C(c1ccco1)N1CCN(C(=O)c2sccc2-c2ccccc2)CC1 | -23.3% | 11.6µM* | 0.3% | i | 12.3% | 12.1%
COc1cc2ncnc(NCc3cccs3)c2cc1OC | 5.9% | ? | -2.3% | ? | -23.9% | 2.59µM*
COc1ccc(NC(=O)[C@@H]2CC=C[C@@H]3CCN(Cc4ccc(Cl)c(Cl)c4)C(=O)[C@@H]32)cc1 | 18.7% | 23.1µM*! | -4.5% | ? | ? | -30.6%
COc1ccc(C(=O)Nc2ccccc2-c2ccccc2)cc1Cl | -3.8% | i | 0.7% | i | -1.7% | 14.8%
Cc1ccc(CNS(=O)(=O)c2ccc3[nH]c4c(c3c2)CCCCC4)cc1 | -2.2% | i | nt | ? | nt | nt
CC(=O)C1=C(c2ccc(Br)cc2)C(=O)c2ccccc2C1=O | -32.3% | 7.31µM* | -3.7% | ? | 8.2µM* | 7.31µM*
O=C(C=Cc1ccccc1)c1ccc([N+](=O)[O-])cc1 | -35.4% | i | -4.0% | i | 16.4µM* | 159.9%
O=C1C(Cl)=C(NCCc2ccccc2)C(=O)c2ccccc21 | ? | ? | -0.5% | ? | 5.17µM* | ?
COc1cc(C(=O)COC(=O)c2cc([N+](=O)[O-])ccc2N2CCOCC2)ccc1OC(F)F | -25.0% | ? | -0.7% | 20.6µM* | -2.0% | 10.2%
COC(=O)N/N=C/c1cc(C)n(-c2ccccc2)c1C | 31.6% | i | -3.1% | i | -75.3% | 1.3%
COc1ccc(-c2nc3ccccc3n2Cc2ccccc2)cc1 | -11.3% | i | -2.8% | i | -4.8% | 6.0%
O=S(=O)(c1ccc(Oc2ccc(S(=O)(=O)N(CCO)CCO)cc2)cc1)N(CCO)CCO | 8.0% | i | -1.4% | i | -0.3% | 5.2%
O=C1CC[C@H](C(=O)N[C@@H]2C[C@H]2c2ccccc2)N1 | nt | nt | nt | nt | -4.8% | -1.1%
SMILES | RGS4 inhibitor | KB-V1 cytotox | TSG101-PTAP inh | KB-3-1 tox | SW480 rerep | MCF10A rereplic
O=C(NNc1c2ccccc2nc2ccccc12)c1ccc(Cl)cc1 | -10.2%[56.9 µM] | i | -3.1% | ? | ? | 6.6%
O=C(c1ccco1)N1CCC(n2nnc3ccccc32)CC1 | -32.0% | 13µM* | -1.2% | i | -4.3% | 6.2%
CN(C)N=Nc1ccc(/C=C2\C=Cc3ccccc32)cc1 | nt | ? | nt | i | nt | nt
Cc1ccc(C)c(NS(=O)(=O)c2ccc(OCC(=O)N3CCCC3)cc2)c1 | -9.1% | 20.6µM* | -10.5% | i | -6.0% | 22.9%
CCCCc1c(-c2ccc(OC)c(OC)c2)ncn1CCc1ccccc1OC | nt | 9.2µM* | nt | ? | nt | nt
Cc1nn(C)c(Oc2cccc(Cl)c2)c1C(=O)Nc1ccc(F)cc1 | 4.8% | 14.6µM* | -3.5% | i | -7.1% | 2.3%
S=C(NCCc1ccccn1)Nc1cccc(Cl)c1 | 5.0% | 20.6µM* | -2.4% | i | 5.9% | 19.3%
Cc1ccc2[nH]c3c(c2c1)CN(C(=O)CN1CCCc2ccccc21)CC3 | -26.3% | i | -4.9% | i | ? | 23.1µM*
CCCCSCCCNC(=O)c1c[nH]c2ccc(S(=O)(=O)Nc3cccc(OC)c3)cc2c1=O | -43.3% | nt | nt | nt | nt | nt
Cc1ccc(NC(=O)Cn2nnc(-c3ccccc3NC(=O)c3cccs3)n2)cc1 | 2.5% | 1.3µM* | -0.6% | 1.03µM* | 3.66µM* | 6.51µM*
O=S(=O)(c1ccc(Cl)cc1)N1CCOCC1 | 16.0% | i | nt | i | nt | nt
CCc1ccc(NC(=O)C(=O)c2ccccc2NC(C)=O)cc1 | -8.7% | 23.1µM* | -4.6% | i | 11.9% | ?
CCc1c(C#N)c(SCc2c(C)noc2C)nc2c1C(=O)CC(C)(C)C2 | -23.6% | ? | -0.5% | i | -4.8% | 9.2µM*
Cc1ccc(C(=O)CSc2nnc(-c3ccccc3)n2-c2ccccc2)cc1 | -29.2% | ? | nt | i | nt | nt
CS(=O)(=O)N(Cc1ccc(F)cc1)Cc1nc2ccccc2c(=O)[nH]1 | -13.4% | i | -6.0% | i | 8.5% | 0.0%

Compound activity (PubChem)
